Results taken from PMC5540273 (PLoS ONE, 2017).

Key:
Conditions in all cases: concentration: 1 μM, replicates: in singlicate; n = 1
[1] = system: MYO3B
[2] = system: T1, NDR1
T1 construct: gene STK38

[3] = system: NDR2
[4] = system: NEK10
[5] = system: NEK11
[6] = system: NEK1
[7] = system: NEK2
[8] = system: NEK3
[9] = system: NEK4
[10] = system: NEK5
[11] = system: NEK6
[12] = system: NEK7
[13] = system: NEK9
[14] = system: T2, NIK
T2 construct: gene MAP3K14

[15] = system: T3, NIM1
T3 construct: gene MGC42105

[16] = system: NLK
[17] = system: T4, OSR1
T4 construct: gene OXSR1

[18] = system: PAK1
[19] = system: PAK2
[20] = system: PAK3
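Also: KINOMEscan kinase panel screen.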

| SMILES | %Inh [1] [%] | %Inh [2] [%] | %Inh [3] [%] | %Inh [4] [%] | %Inh [5] [%] | %Inh [6] [%] | %Inh [7] [%] | %Inh [8] [%] | %Inh [9] [%] | %Inh [10] [%] | %Inh [11] [%] | %Inh [12] [%] | %Inh [13] [%] | %Inh [14] [%] | %Inh [15] [%] | %Inh [16] [%] | %Inh [17] [%] | %Inh [18] [%] | %Inh [19] [%] | %Inh [20] [%] |
| --- | --- | --- | --- | --- | --- | --- | --- | --- | --- | --- | --- | --- | --- | --- | --- | --- | --- | --- | --- | --- |
| NS(=O)(=O)c1cccc(-c2ccc3nccc(-c4cccc(S(N)(=O)=O)c4)c3c2)c1 [GW867253] | 0 | 41 | 19 | 20 | 8 | 0 | 0 | 29 | 0 | 7 | 0 | 0 | 0 | 32 | 0 | 0 | 0 | 7 | 53 | 0 |
| NS(=O)(=O)c1cccc(-c2ccc3ncc(N4CCOCC4)nc3c2)c1 [GSK1535721] | 0 | 21 | 0 | 0 | 0 | 0 | 12 | 0 | 0 | 8 | 0 | 0 | 0 | 0 | 0 | 8 | 0 | 17 | 0 | 0 |
| O=C(Nc1n[nH]c2cc(-c3cccc(F)c3)ccc12)C1CC1 [SB-735464] | 0 | 25 | 11 | 0 | 37 | 0 | 0 | 23 | 14 | 0 | 3 | 0 | 0 | 9 | 12 | 86 | 0 | 0 | 30 | 44 |
| Cc1nnc(-c2ccc3ncc(-c4ccc(S(C)=O)cc4)n3c2)o1 (stereo not drawn) | 0 | 0 | 0 | 0 | 0 | 0 | 12 | 36 | 0 | 0 | 12 | 0 | 0 | 0 | 0 | 0 | 9 | 17 | 3 | 0 |
| O=C(c1ccc(-c2cc(-c3c[nH]nc3-c3ccccn3)ccn2)cc1)N1CCOCC1 [GW812171] | 0 | 44 | 0 | 18 | 0 | 0 | 0 | 25 | 0 | 0 | 2 | 0 | 0 | 32 | 0 | 0 | 0 | 7 | 0 | 0 |
| c1ccc(-c2cc(-c3c[nH]nc3-c3ccccn3)ccn2)cc1 [GW576604] | 0 | 17 | 23 | 19 | 3 | 0 | 0 | 2 | 0 | 0 | 0 | 0 | 17 | 24 | 20 | 44 | 0 | 16 | 13 | 16 |
| c1ccc(-c2n[nH]cc2-c2ccnc3ccccc23)nc1 [GW271431] | 0 | 17 | 0 | 8 | 0 | 0 | 2 | 14 | 3 | 22 | 0 | 0 | 58 | 4 | 21 | 58 | 13 | 16 | 20 | 6 |
| COc1ccc(S(=O)(=O)NC2CCN(c3cc(C)nc(Nc4cccc(C#N)c4)n3)CC2)cc1.O=C(O)C(F)(F)F [GSK1653539] | 0 | 35 | 0 | 23 | 0 | 0 | 3 | 0 | 0 | 2 | 0 | 0 | 0 | 5 | 0 | 50 | 0 | 3 | 0 | 0 |
| CN1c2ccc(NCc3ccc(F)cc3)cc2-c2c(cnn2C)S1(=O)=O | 0 | 22 | 0 | 2 | 0 | 0 | 0 | 33 | 0 | 0 | 0 | 0 | 0 | 7 | 4 | 0 | 0 | 0 | 1 | 0 |
| COc1ccc(Nc2nccc(N3CCC(NC(=O)Nc4cc(C)ccc4C)C3)n2)cc1 (stereo not drawn) [GSK1379741] | 0 | 7 | 0 | 1 | 20 | 0 | 0 | 0 | 0 | 6 | 0 | 0 | 9 | 7 | 7 | 35 | 1 | 7 | 0 | 0 |
| Cc1ccc(C(=O)NCC(N)=O)cc1-n1c(C)cc(OCc2ccc(F)cc2F)c(Br)c1=O | 15 | 24 | 13 | 0 | 0 | 0 | 10 | 29 | 0 | 0 | 4 | 12 | 4 | 0 | 0 | 14 | 0 | 16 | 14 | 37 |
| Cc1cccc(-c2nc(Nc3ccc4ncsc4c3)c3ccccc3n2)n1 [GW867588] | 16 | 14 | 4 | 5 | 0 | 0 | 0 | 0 | 0 | 0 | 8 | 0 | 0 | 0 | 17 | 14 | 0 | 0 | 45 | 19 |
| CC(=O)Nc1ccc(COc2ccc(Nc3ccnc4cc(-c5ccccn5)ccc34)cc2)cc1.Cl [GW440148] | 2 | 20 | 37 | 3 | 0 | 0 | 8 | 6 | 0 | 10 | 0 | 0 | 20 | 0 | 23 | 0 | 0 | 15 | 0 | 22 |
| O=c1cc(N2CCOCC2)nc2n(Cc3cccc(Cl)c3Cl)c(C3CC3)nn12 [GSK2358994] | 0 | 0 | 0 | 20 | 0 | 0 | 7 | 5 | 11 | 0 | 8 | 21 | 0 | 0 | 0 | 22 | 0 | 16 | 0 | 0 |
| NCC(NC(=O)c1cc(-c2cn[nH]c2)c(-c2ccnc3[nH]ccc23)s1)c1ccccc1.O=C(O)C(F)(F)F.O=C(O)C(F)(F)F (stereo not drawn) [GSK1325775] | 0 | 65 | 70 | 50 | 15 | 72 | 43 | 7 | 0 | 57 | 0 | 0 | 10 | 28 | 38 | 0 | 4 | 19 | 32 | 39 |
| Cl.Oc1cccc(Nc2ccnc3cc(-c4ccncc4)ccc23)c1 [GW494601] | 0 | 24 | 37 | 0 | 49 | 0 | 0 | 1 | 0 | 0 | 0 | 0 | 0 | 30 | 0 | 66 | 0 | 0 | 0 | 33 |
| O=c1cc(N2CCOCC2)nc2n(Cc3cccc(C(F)(F)F)c3)ccn12 [GSK2297543] | 0 | 16 | 7 | 0 | 0 | 0 | 0 | 0 | 0 | 0 | 0 | 0 | 18 | 25 | 14 | 32 | 5 | 6 | 14 | 14 |
| O=C(NCCNc1ccnc(Nc2ccc(F)cc2)n1)Nc1ccccc1F [GSK1379880] | 0 | 0 | 0 | 12 | 0 | 0 | 0 | 11 | 15 | 0 | 0 | 0 | 11 | 9 | 14 | 28 | 20 | 2 | 0 | 0 |
| O=C(Nc1cccc(-c2nn3ncccc3c2-c2ccnc(Nc3cccc(C(F)(F)F)c3)n2)c1)c1c(F)cccc1F [GSK299495] | 4 | 0 | 0 | 17 | 19 | 0 | 0 | 11 | 0 | 13 | 0 | 0 | 0 | 0 | 25 | 70 | 23 | 0 | 0 | 10 |
| CSc1ccc(-c2cc3ncnc(SCC(=O)O)c3s2)cc1 | 1 | 1 | 0 | 26 | 0 | 2 | 0 | 31 | 0 | 0 | 17 | 8 | 0 | 0 | 0 | 26 | 0 | 0 | 0 | 0 |
| COc1cc2c(cc1OC[C@@H](O)CO)ncc1c3ccc(C#N)cc3[nH]c21 | 0 | 62 | 15 | 18 | 0 | 0 | 23 | 37 | 0 | 0 | 0 | 0 | 0 | 60 | 30 | 0 | 0 | 0 | 0 | 0 |
